PubChem BioAssay (NCI)
The panel holds about 83,000 compounds, 20% with a hit somewhere; the sample as a whole holds those more often.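 A percent growth of 40 corresponds to 60% growth inhibition; 0 means no net growth; -100 means all cells died. Active threshold: below 10.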 Unmarked numbers belong to inactive results. The source made the active and inactive calls.

Experiments:
Assay in all cases: NCI-60 one-dose screen, 48 h (100 = growth as untreated, 0 = no growth, -100 = all killed)
Conditions in all cases: 10 µM unless noted
[1] = tested on: SR leukemia
[2] = tested on: RPMI-8226 leukemia
[3] = tested on: OVCAR-8 ovarian
[4] = tested on: OVCAR-5 ovarian
[5] = tested on: OVCAR-4 ovarian
[6] = tested on: SK-OV-3 ovarian
[7] = tested on: IGROV1 ovarian
[8] = tested on: OVCAR-3 ovarian
[9] = tested on: HS 578T breast
[10] = tested on: NCI/ADR-RES ovarian
[11] = tested on: T-47D breast
[12] = tested on: BT-549 breast
[13] = tested on: MDA-MB-435 melanoma
[14] = tested on: SW-620 colon
[15] = tested on: HCT-116 colon
[16] = tested on: HCC-2998 colon
[17] = tested on: KM12 colon
[18] = tested on: MCF7 breast

Compound	growth [1]	growth [2]	growth [3]	growth [4]	growth [5]	growth [6]	growth [7]	growth [8]	growth [9]	growth [10]	growth [11]	growth [12]	growth [13]	growth [14]	growth [15]	growth [16]	growth [17]	growth [18]
CC(=O)O[C@H]1CC[C@]2(C)[C@H]3C(=O)C=C4[C@@H]5C[C@](C)(C(=O)N6CCCNCC6)CC[C@]5(C)CC[C@@]4(C)[C@]3(C)CC[C@H]2C1(C)C	-17.3% (active)	-32.3% (active)	-24.6% (active)	8.24% (active)	-5.14% (active)	70.6%	-80.5% (active)	-86.4% (active)	96.2%	-41.6% (active)	-49.6% (active)	86.9%	-14.9% (active)	-88.7% (active)	-95.3% (active)	11.2%	13.4%	–
Cc1ccc2c(c1)c1nc3cc(C)c(C)cc3nc1n2CCN(C)C	6.5% (active)	1.96% (active)	18.4%	20.5%	33.1%	30.9%	6.96% (active)	29.7%	50.1%	12.8%	23.2%	50.2%	16.1%	12.5%	8.95% (active)	32.9%	21.7%	–
Cn1c(/C(C#N)=C/c2ccc3ccccc3c2)cc2ccccc21	19.5%	5.55% (active)	30.3%	34.4%	56.5%	58.8%	21.2%	-0.996% (active)	23.8%	-18.4% (active)	73.4%	-16.6% (active)	-14.7% (active)	–	8.56% (active)	16.9%	15.1%	14.1%
Cc1cccc(C)c1NCc1nc(-c2ccccc2)n[nH]1	102%	108%	102%	95.6%	102%	93.7%	94.6%	113%	108%	103%	87.8%	94.8%	101%	–	98.7%	101%	103%	88.2%
COCCNC1=C(Cl)C(=O)c2ccccc2C1=O	105%	90.4%	89.5%	107%	93.6%	116%	126%	116%	105%	95.3%	98.8%	98.2%	24.5%	–	86.8%	95%	83.3%	81.3%
COc1ccc2c(c1)C(Br)=C(CCO)C2c1ccccc1 (stereo not drawn)	112%	40.7%	86.1%	78%	87.3%	78.1%	83.5%	26%	35.7%	65.1%	54.3%	87.7%	91.8%	–	57.3%	49.3%	42.8%	58.8%
Cc1nn(-c2ccc(Br)cc2)c2nc3[nH]c(=O)[nH]c(=O)c3nc12	114%	121%	111%	112%	103%	110%	107%	117%	104%	107%	102%	94.2%	99.1%	–	98.3%	114%	103%	93.4%
N#Cc1cnc2cc(OC[C@@H](O)CO)c(NC(=O)CC3CSSC3)cc2c1Nc1ccc(OCc2cccc(F)c2)c(Cl)c1	1.96% (active)	-29.7% (active)	-48.2% (active)	-72.8% (active)	-64.4% (active)	-86.2% (active)	-56% (active)	-81.3% (active)	-39.8% (active)	85.9%	-60.9% (active)	-71% (active)	-85.2% (active)	–	-60.5% (active)	-78.2% (active)	-79.6% (active)	-58.8% (active)
COc1ccc(/C=C2\N=C(c3ccccc3)N(c3cc(OC)c(OC)cc3C(=O)N3N=C(C)CC3=O)C2=O)cc1	92.1%	47.7%	89.4%	103%	101%	99.3%	99.8%	105%	91.7%	78.6%	71.2%	90.1%	93.4%	–	89.6%	113%	91.1%	–
Cc1cc(N2CCCCC2)nc(N(CCNc2ccnc3cc(Cl)ccc23)Cc2ccco2)n1	-15.8% (active)	-36.5% (active)	22.3%	50.2%	43.2%	77.9%	18.1%	-40% (active)	51.4%	10.5%	-29.3% (active)	42.4%	32.8%	21.9%	2.13% (active)	92.6%	31.9%	–
C=COCCCCCCCCCCCCCCCCCC	94.6%	115%	96.5%	106%	109%	103%	118%	92.6%	89.3%	98.9%	114%	103%	114%	–	103%	99.3%	92.8%	104%
CN1CCN(CC#CCn2c3c(c4ccccc42)C[C@]2(C)[C@H]4CC[C@@H]5[C@H]6[C@H]7OC(=O)[C@@]6(CCC7(C)C)CC[C@@]5(C)[C@]4(C)CC[C@H]2C3(C)C)CC1	0.535% (active)	59.2%	60.3%	112%	74.1%	106%	90.9%	80.2%	101%	77%	104%	89.5%	97.8%	–	35.1%	106%	93.7%	67.7%
COc1ccc2c3c(c4ccccc4cc13)C(=O)N(CCN(C)CCN)C2=O	-31.8% (active)	-45.1% (active)	-52.5% (active)	-65.9% (active)	-79.4% (active)	-6.29% (active)	-48.4% (active)	-62.5% (active)	24.8%	-7.12% (active)	6.79% (active)	26.1%	-92.6% (active)	–	-94.8% (active)	-80.2% (active)	-68.6% (active)	-88.2% (active)
COc1cnc2c(c1)C(=O)c1c-2n(CCCNC2=NCCS2)c(=O)c2cc([N+](=O)[O-])ccc12	-9.1% (active)	-32.1% (active)	-6.2% (active)	28.9%	-71.9% (active)	9.4% (active)	-0.756% (active)	-71.1% (active)	69.9%	-8.56% (active)	14.4%	35%	-92.7% (active)	-59% (active)	-66.4% (active)	-61.2% (active)	-43.9% (active)	–
COc1cccc(-c2nn(-c3ccccc3)cc2-c2ccnc(NCCCNS(=O)(=O)c3cccc(F)c3)c2)c1	-7.52% (active)	14.3%	12.1%	61.3%	34%	40.9%	29.6%	46.5%	32%	12.7%	-1.01% (active)	24.3%	22.4%	39.9%	–	11.7%	24.5%	–
c1cnc2[nH]cc(-c3csc(-c4cn(CCCN5CCCCC5)c5ccccc45)n3)c2c1	-31.4% (active)	-26.8% (active)	69.7%	92.5%	75.7%	94.2%	34.6%	60.4%	73.3%	68.1%	63.1%	90.9%	1.72% (active)	-47.4% (active)	60.6%	87.6%	63.3%	–
Nc1c(C(=O)Nc2cccc3ccccc23)sc2nc3c(cc12)CCCC3	9.22% (active)	28.3%	33.8%	44.7%	52.7%	36.8%	45.4%	2.02% (active)	27.8%	0.722% (active)	55.7%	64.6%	-63.1% (active)	31%	–	26.7%	26.7%	–
COC(=O)[C@]12CC[C@@H](C)[C@H](C)[C@@H]1C1=CC[C@@H]3[C@@]4(C)CC(=O)[C@H](OC(=O)c5ccco5)[C@@]5(C)COC(=C45)C[C@@]3(C)[C@]1(C)CC2	25.8%	24.4%	28.5%	69.2%	19.6%	36.1%	53%	43.5%	61.4%	33.3%	1.72% (active)	25.9%	–	31.2%	16.4%	52.3%	27.9%	15.7%
